From the supplement of paper PMC3545927 come the findings set out here.

This is one part of the list. No count for the full screen is at hand.

The assay deals with furin, P09958. Kind of assay: furin cleavage Z-score vs untreated control; higher = more cleavage, active = 3.5 or more, inactive = 1 or less, 8 variable residues between constant flanks. The essentials: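 The cleavage Z-score was derived for purified furin acting on 8-mer peptides held on magnetic beads and fused to a cDNA oligonucleotide. Digests lasted 7.5, 15 or 30 min at 1:10 enzyme:substrate in 50 mM HEPES pH 7.5 with CaCl2 and NaCl. Sequencing counts of released DNA, log-transformed against furin-free reactions, were lowess-adjusted and scaled by median absolute deviation.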
Chain of furin, P09958 (P09958 whole entry, the tested form may be a part): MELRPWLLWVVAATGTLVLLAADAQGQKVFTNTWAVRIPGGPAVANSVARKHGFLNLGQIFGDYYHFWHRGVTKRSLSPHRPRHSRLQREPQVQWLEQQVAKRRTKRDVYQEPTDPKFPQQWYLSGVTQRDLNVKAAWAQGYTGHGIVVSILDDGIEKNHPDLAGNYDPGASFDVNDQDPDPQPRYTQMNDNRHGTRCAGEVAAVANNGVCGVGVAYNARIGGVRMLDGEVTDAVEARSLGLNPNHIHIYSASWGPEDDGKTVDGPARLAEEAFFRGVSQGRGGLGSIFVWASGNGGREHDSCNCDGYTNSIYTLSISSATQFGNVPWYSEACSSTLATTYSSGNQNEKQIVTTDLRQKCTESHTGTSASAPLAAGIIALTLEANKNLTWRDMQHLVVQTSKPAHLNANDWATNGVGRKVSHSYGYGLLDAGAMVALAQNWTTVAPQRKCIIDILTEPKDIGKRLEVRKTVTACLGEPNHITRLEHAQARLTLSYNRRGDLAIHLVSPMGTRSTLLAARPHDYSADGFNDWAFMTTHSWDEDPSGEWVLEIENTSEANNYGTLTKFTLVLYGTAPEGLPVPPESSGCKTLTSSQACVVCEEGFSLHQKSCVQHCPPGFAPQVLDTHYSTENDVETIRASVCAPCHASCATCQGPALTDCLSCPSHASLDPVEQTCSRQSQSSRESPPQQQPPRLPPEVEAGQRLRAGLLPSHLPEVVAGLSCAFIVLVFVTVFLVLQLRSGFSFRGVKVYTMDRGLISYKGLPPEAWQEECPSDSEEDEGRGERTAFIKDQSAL

B1: HC1016 (peptide)
chain: CACSQHLPYIAGNASASA
For B1, the “furin cleavage Z-score” value runs as follows: (7.5 min) -1.19 (inactive); (15 min) -4.19 (inactive); (30 min) -2.45 (inactive).

B2: HC744 (peptide)
chain: CAGPLLCPAGAGNASASA
As for B2, the “furin cleavage Z-score” value is, setting by setting: (7.5 min) -0.656 (inactive); (15 min) -1.61 (inactive); (30 min) -1.61 (inactive).

B3: HC2478 (peptide)
chain: CATTPCSAHLAGNASASA
Turning to B3, the “furin cleavage Z-score” value reads like this: (7.5 min) 0.336 (inactive); (15 min) 0.111 (inactive); (30 min) -0.164 (inactive).

B4: HC2052 (peptide)
chain: CAVVCCSESYAGNASASA
Take B4: the “furin cleavage Z-score” value was -0.759 (inactive) (7.5 min), -0.905 (inactive) (15 min) and -0.208 (inactive) (30 min).

B5: FS-287 (peptide)
chain: CAQRRRSIRDAGNASASA
Take B5: the “furin cleavage Z-score” value is 14.8 (active) (7.5 min), 16.3 (active) (15 min) and 11.3 (active) (30 min).

B6: FS-668 (peptide)
chain: CAIPCRSIRDAGNASASA
With B6, the “furin cleavage Z-score” value by setting is: (7.5 min) 4.89 (active); (15 min) 6.2 (active); (30 min) 5.07 (active).

B7: FS-371 (peptide)
chain: CAQRRRPTRPAGNASASA
As to B7, the “furin cleavage Z-score” value is -1.13 (inactive) (7.5 min), 0.703 (inactive) (15 min) and -0.42 (inactive) (30 min).

B8: HC2518 (peptide)
chain: CASTTCSAHLAGNASASA
As to B8, the “furin cleavage Z-score” value is -0.961 (inactive) (7.5 min), -1.68 (inactive) (15 min) and -0.439 (inactive) (30 min).

B9: FS-2839 (peptide)
chain: CARVKRSRRRAGNASASA
Consider B9, for which the “furin cleavage Z-score” value reads like this: (7.5 min) 10.1 (active); (15 min) 10.8 (active); (30 min) 9.23 (active).

B10: FS-1448 (peptide)
chain: CADPSRSRRRAGNASASA
As for B10, the “furin cleavage Z-score” value runs as follows: (7.5 min) 0.778 (inactive); (15 min) 3.15; (30 min) 3.47.

B11: HC186 (peptide)
chain: CAKTSERSQPAGNASASA
In the case of B11, the “furin cleavage Z-score” value by setting is: (7.5 min) 2.56; (15 min) -0.461 (inactive); (30 min) 0.776 (inactive).

B12: FS-1225 (peptide)
chain: CAKTSRSRRRAGNASASA
For the sequence B12, the “furin cleavage Z-score” value is 5.45 (active) (7.5 min), 6.99 (active) (15 min) and 6.15 (active) (30 min).

B13: FS-329 (peptide)
chain: CAGESRSRRRAGNASASA
With B13, the “furin cleavage Z-score” value runs as follows: (7.5 min) 2.73; (15 min) 3.06; (30 min) 3.66 (active).
